# Experimental data taken from PubChem BioAssay AID440 (NMMLSC, 2006).
# The campaign covered roughly 24,000 compounds. About 180 (0.75%) were called active. The list comes from a sample in which actives are over-represented; it also holds similar structures and randomly drawn compounds. A number with no mark means an inactive call. No stated cut-off is given here; in the data, active means inhibition above about 30%; inconclusive means no clear call, values can overlap the other calls; inactive means below that.
# Target: fMet-Leu-Phe receptor (Homo sapiens) (UniProt P21462)
# Sequence (P21462 whole entry, looked up): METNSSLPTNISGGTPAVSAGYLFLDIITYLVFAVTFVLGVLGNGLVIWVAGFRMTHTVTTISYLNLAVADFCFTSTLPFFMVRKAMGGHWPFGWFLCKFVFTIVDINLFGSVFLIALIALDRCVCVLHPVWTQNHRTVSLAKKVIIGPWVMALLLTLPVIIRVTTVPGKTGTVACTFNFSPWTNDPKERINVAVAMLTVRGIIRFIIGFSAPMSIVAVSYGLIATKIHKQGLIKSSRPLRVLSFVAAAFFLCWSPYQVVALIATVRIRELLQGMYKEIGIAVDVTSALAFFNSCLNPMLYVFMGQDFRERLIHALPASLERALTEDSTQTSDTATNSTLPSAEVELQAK
# Assay: small molecules displacing FPR fluorescent ligand – cell-based, FPRL1 counter-screen, flow cytometry, primary screen (AID 440);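 further: 0% = buffer wells and 100% = receptor blocker peptide wells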
# Conditions: FPR-expressing cells, fluorescent ligand binding, hits give high values, concentration not given here
row,Structure (SMILES),inhibition [%]
1,CCOC(=O)CN1CC23C=CC(O2)C(C(=O)Nc2ccc(F)cc2)C3C1=O (stereo not given),-4.5
2,CCOc1ccc(CCNC(=O)C2CCN(c3ccc(N4CCOCC4)nn3)CC2)cc1OCC,-8.8
3,CCOC(=O)c1sc(=S)n(-c2cccc(OC)c2)c1N,11
4,Cc1cc(C)nc(-n2nc(C)cc2NC(=O)c2ccc(Br)o2)n1,-6.1
5,O=C(Nc1cccnc1)c1noc2c1CCCCC2,-1.9
6,c1ccc(Cc2nn3c(Cn4cnc5ccccc54)nnc3s2)cc1,4.2
7,CCOC(=O)N1CCN(C(=O)c2cc3c(-c4ccc(Cl)cc4)nn(C)c3s2)CC1,8.5
8,CCOC(=O)c1ccc(-n2c(C)nc3c(cnn3-c3ccccc3C)c2=O)cc1,-9.5
9,O=C(Nc1ccn(Cc2ccc(F)cc2)n1)c1ccncc1,-7.7
10,O=C(O)[C@@H]1CCCN1c1ncnc2sc3c(c12)CCC3,8.1
11,COc1cccc(-n2cc(C(=O)O)c3ccccc3c2=O)c1,-2.1
12,O=C(Nc1nccs1)C1CCCN1S(=O)(=O)c1cccc2cccnc12 (stereo not given),-4.6
13,COC(=O)c1c(-c2ccc(C)cc2)csc1N,7
14,CN(C)S(=O)(=O)c1ccc(Oc2ccc(S(=O)(=O)N(C)C)cc2)cc1,-1.8
15,CCCn1nnc2sc3c(c2c1=O)CCC(C)C3 (stereo not given),0.2
16,Cc1cc(Nc2ccc(Br)cc2F)n2ncnc2n1,-4.7
17,Cc1nc(C)c(C(=O)Nc2cccc(C)c2C)o1,3
18,COc1cc2c(cc1NC(=O)CN1CCN(S(=O)(=O)c3ccc(F)cc3)CC1)oc1ccccc12,2.8
19,CC1(C)C(=O)Nc2ccccc2N1C(=O)COC(=O)Cn1cnc2ccccc2c1=O,-1.5
20,O=C1C(=O)N(CCN2CCOCC2)C(c2ccccn2)/C1=C(/O)c1ccc(Cl)cc1 (stereo not given),13.6
21,N#CCCN1CCN(S(=O)(=O)c2ccc(S(=O)(=O)NC3CC3)cc2)CC1,-1.2
22,O=C(CN1CCN(S(=O)(=O)c2ccc(F)cc2)CC1)Nc1ccccc1F,5.7
23,COc1ccc(/C(O)=C2/C(=O)C(=O)N(CCCN(C)C)C2c2ccccc2)cc1OC (stereo not given),-8.5
24,COC(=O)c1ccc(CSc2ccccc2C)o1,0.5
25,CCOc1ccccc1C(=O)NCCCn1ccnc1,-3.4
26,O=C(NCc1ccco1)C1CCCN(S(=O)(=O)c2cccc3nonc23)C1 (stereo not given),-5.3
27,O=C(O)C1CCCCC1C(=O)Nc1ccc(Cl)cc1 (stereo not given),-10.1
28,O=C(CSc1nnc(Cn2cnc3ccccc32)o1)c1ccccc1,1.9
29,CCN(CC)CCNC(=O)Cn1cnc2sc(C)c(S(=O)(=O)N3CCOCC3)c2c1=O,-9.4
30,CCCOC(=O)Nc1sc2c(c1C(=O)OCC)CCC2,-12.7
